This is part of a sample that, as a whole, favours compounds with a hit. Of some 83,000 tested, about 20% had one in any assay.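 Single-dose data. Exposure time 48 hours. Values below 10 considered active.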 Calls of active or inactive are those of the source.
These molecules were tested on NCI-H522 lung (assay: NCI-60 one-dose screen, 48 h (100 = growth as untreated, 0 = no growth, -100 = all killed)). Conditions: 10 µM unless noted.
Procedure: Growth inhibition of the NCI-H522 human Non-Small Cell Lung tumor cell line is measured as a screen for anti-cancer activity. Cells are grown in 96 well plates and exposed to the test compound for 48 hours. Compounds are tested at a single concentration, which is 10^-5 M for most compounds. The reported endpoint is percent growth (GI% or GIPRCNT), where numbers from 0 - 100% represent growth inhibition, and numbers from -100% - 0 represent cell death. For example, a value of 40 represents 60% growth inhibition. A value of 0 means no net growth occurred over the course of the experiment. A value of -40 indicates 40% of cells at the beginning of the experiment died by the end of the experiment. A value of -100 means all cells are dead at the end of the experiment.
NCI-60 Human Tumor Cell Lines Screen was performed using the standard one-dose NCI protocol, which is described in more detail at https://dtp.cancer.gov/discovery_development/nci-60/default.htm.
Compounds with GIPRCNT values below 10 were considered active. Activity score was based on GIPRCNT using the following formula: […]
Score is 0 for GIPRCNT values of 100 or above, 50 for GIPRCNT values of 0, and 100 for GIPRCNT values of -100.
In the case of `O=C(NNc1nc2cc(F)c(F)cc2n2cccc12)c1cnccn1`, the growth is reported as 13.4% (inactive).
In the case of `Cc1cccc2c3c(sc12)C(c1ccc(F)cc1)C(C#N)=C(/N=C/c1ccc(Cl)cc1)O3` (stereo not given), the growth is reported as -53% (active).
`COc1ccc(C(=O)CSc2nc3c(c(Nc4ccc(S(N)(=O)=O)cc4)n2)CCCC3)cc1` was tested, and the growth was 91.4% (inactive).
With `O=S(=O)(Nc1cccc2ccccc12)c1ccc(-c2cnc(C3CC3)o2)cc1` the growth was 21.9% (inactive).
In the case of `O=C(CCn1cc[n+](CC(=O)c2ccc(-c3ccccc3)cc2)c1)Nc1cccc2cccnc12`, the growth is reported as 48% (inactive).
`NS(=O)(=O)c1ccc(Nc2nc(N/N=C/CCc3ccccc3)nc(Nc3ccccc3)n2)cc1` was tested, and the growth was 87.1% (inactive).
`N#Cc1cccc(NC(=O)c2cc(-c3ccc(F)cc3F)ccc2O)c1` was tested, and the growth was 1.9% (active).
With `Cc1ccc(-c2cc3nc(C(Cl)Cl)nc(-c4ccco4)n3n2)cc1` the growth was 94.5% (inactive).
`NS(=O)(=O)c1ccc(Nc2nc(N/N=C/c3ccccn3)nc(Nc3ccccc3)n2)cc1` was tested, and the growth was -32.6% (active).
For `CC(c1ccccc1)N1CSc2nc3ncncc3n2C1` (stereo not given), the growth was 38.2% (inactive).
For `CCOc1cccc(-c2nc3sccn3c2-c2ccnc(S(C)(=O)=O)n2)c1`, the growth was 98.9% (inactive).
In the case of `CCCCNNC(=O)c1ccc(-c2cccc(F)c2F)cc1`, the growth is reported as 4.69% (active).
With `CCNC(=O)Oc1ccc(/C(=C(/C)c2ccccc2)c2ccc(OCCN3CCCCCC3)cc2)cc1` the growth was 63.8% (inactive).
`COc1ccc2[nH]cc(/C=N/Nc3nc4ccccc4s3)c2c1` was tested, and the growth was 28.5% (inactive).
For `COc1ccc(Oc2ccc(/C=N/NC(=O)CSc3nc4ccccc4c(=O)n3-c3ccc(Cl)cc3)cc2)cc1`, the growth was 51.3% (inactive).
For `COc1ccc(-c2nc(C(Cl)Cl)nc3cc(-c4ccccc4)nn23)cc1`, the growth was -59.4% (active).
`O=C(NNc1nc2cc(F)c(F)cc2n2c(CN3CC4CNCC4C3)ccc12)c1cnccn1` (stereo not given) was tested, and the growth was 11.2% (inactive).
`CC(C)(C)c1ccc(-c2nnc(-c3nc4ccccc4nc3Cl)o2)cc1` was tested, and the growth was 99.1% (inactive).
With `C[C@H]1c2[nH]c3ccccc3c2C[C@H]2C(=O)N(CCCCCCC(=O)NO)CC(=O)N21` the growth was 65.6% (inactive).
With `Cc1cc(C)cc(C(=O)Nc2cccc(C#Cc3cccc4[nH]nc(N)c34)c2)c1` the growth was 23.6% (inactive).
`O=C(Nc1nc2ccc([N+](=O)[O-])cc2s1)Nc1ccccc1Cl` was tested, and the growth was 0.0093% (active).
For `CCCCCc1ccc(S(=O)(=O)Nc2cc(-c3csc(NC(=O)CN4CCN(CCO)CC4)n3)ccc2OC)cc1`, the growth was 45.7% (inactive).
`O=S(=O)(NC1c2ccccc2C[C@H]1O)c1ccc(Cl)cc1Cl` (stereo not given in full) was tested, and the growth was 98.3% (inactive).
`CNC(=O)c1cc(-c2ccc(NS(=O)(=O)c3ccc(C)cc3)cc2)nc2cccnc12` was tested, and the growth was 91.6% (inactive).
`Oc1cccc2ccc(-c3nnc(SCc4ccc(O)c5ncccc45)n3-c3ccccc3)nc12` was tested, and the growth was 13.5% (inactive).
With `CCN(CC)c1ccc(NC2=C(Cl)C(=O)c3nc(C)ccc3C2=O)cc1` the growth was -44.3% (active).
For `COc1cc(Cn2cc3c(c2)-c2onc(CN4CCOCC4)c2CC3)cc(OC)c1OC`, the growth was 86% (inactive).
For `O=C(Nc1nc2ccc([N+](=O)[O-])cc2s1)Nc1ccccc1Br`, the growth was 26.5% (inactive).
`CNC1CCc2c(sc(NC(=O)c3ccc(C(C)(C)C)cc3)c2C(N)=O)C1` (stereo not given) was tested, and the growth was 61.6% (inactive).
With `Cc1ccc(-c2nnc(SCc3ccc(O)c4ncccc34)o2)cc1` the growth was 26.6% (inactive).
For `CCO/C=N/C1=C(C#N)C(c2ccc(F)cc2)c2sc3c(CC)cccc3c2O1` (stereo not given), the growth was 8.86% (active).
With `Cc1occc1-c1nc2s/c(=C/c3ccc(-c4cc(C(F)(F)F)ccc4Cl)o3)c(=O)n2n1` the growth was 98.2% (inactive).
`O=C(O)c1ccc(-n2cc(CNc3cccc(Cl)c3)c(-c3ccc(F)cc3)n2)cc1` was tested, and the growth was 92.2% (inactive).
For `Nc1nc(N)c2c(n1)NC(c1ccc(Cl)cc1)CC(c1ccc(Nc3nc(NCCO)nc(N4CCOCC4)n3)cc1)=N2` (stereo not given), the growth was 65.8% (inactive).
`CN(C)CCNC(=O)c1ccc(-c2nc3ccc4[nH]ncc4c3c3c2COCC3)cc1` was tested, and the growth was -46% (active).
In the case of `C=CCn1c(-c2nc3ccc(C(=C(C#N)C#N)c4ccccc4)cc3[nH]2)cc2cc(Br)ccc21`, the growth is reported as 60.2% (inactive).
With `O=C(Nc1cccc(C(F)(F)F)c1)c1cc(-c2ccc(F)cc2F)ccc1O` the growth was -4.56% (active).
For `CCn1c2ccccc2c2cc(-n3nncc3-c3ccccc3)ccc21`, the growth was 4.55% (active).
In the case of `Nc1ncc(-c2ccc3ncnc(Nc4cccc(Cl)c4F)c3c2)cn1`, the growth is reported as 32.2% (inactive).
`CS(=O)(=O)c1ccc(-c2nn(-c3ccccc3)cc2/C=N/NC(=O)c2nc(N)n[nH]2)cc1` was tested, and the growth was 94.2% (inactive).
